According to paper PMC7862700, “An all-to-all approach to the identification of sequence-specific readers for epigenetic DNA modifications on cytosine”:

target: T1, ETV2 (Homo sapiens, UniProt O00321 1-342); assay: DAPPL (digital affinity profiling via proximity ligation, sequencing); 10 mM Tris-HCl pH 7.5, 50 mM NaCl, 1 mM DTT, 4% glycerol, room temperature, 30 min; GST-TFs on glutathione beads, 16-mer random dsDNA library, 0.1% formaldehyde crosslink after washing; high values mean tight binding; conditions: protein: recombinant; tags: N-terminal GST; dsDNA, one strand shown
T1 sequence: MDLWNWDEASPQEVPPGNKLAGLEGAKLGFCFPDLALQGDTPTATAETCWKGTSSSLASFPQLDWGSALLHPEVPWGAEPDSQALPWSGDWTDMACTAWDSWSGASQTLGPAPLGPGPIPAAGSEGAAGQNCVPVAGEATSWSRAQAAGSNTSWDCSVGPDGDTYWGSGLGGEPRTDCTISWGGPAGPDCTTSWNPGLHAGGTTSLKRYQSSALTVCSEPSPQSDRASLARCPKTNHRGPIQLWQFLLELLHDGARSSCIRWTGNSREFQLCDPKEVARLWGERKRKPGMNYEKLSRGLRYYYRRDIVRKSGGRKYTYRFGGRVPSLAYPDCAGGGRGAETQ
Method in brief: (§1)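 GST fusions of human transcription factors were expressed in yeast and captured with glutathione beads. Once given DNA barcodes and pooled alongside a tag-only sample, they were incubated for 30 min at room temperature with 200 nmole of a random double-stranded 16-mer DNA library in Tris/NaCl/DTT/glycerol buffer, then washed, crosslinked (0.1% formaldehyde), proximity-ligated, PCR-amplified and sequenced on an Illumina NextSeq500. The binding signal of each hexamer is its read frequency for a factor divided by its frequency for the tag-only sample.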

Sequence | binding signal
GTTAAA | 1.11 fold enrichment (6-mer frequency, TF over GST control)
TGTACC | 1.35 fold enrichment (6-mer frequency, TF over GST control)
ATCCAA | 1.09 fold enrichment (6-mer frequency, TF over GST control)
TGAATG | 1.37 fold enrichment (6-mer frequency, TF over GST control)
GGTTTA | 1.15 fold enrichment (6-mer frequency, TF over GST control)
GTTCGA | 1 fold enrichment (6-mer frequency, TF over GST control)
AGGAAA | 1.41 fold enrichment (6-mer frequency, TF over GST control)
CCGACA | 1.32 fold enrichment (6-mer frequency, TF over GST control)
GCCGAT | 1.13 fold enrichment (6-mer frequency, TF over GST control)
TGATCA | 1.1 fold enrichment (6-mer frequency, TF over GST control)
AGTTAA | 1.2 fold enrichment (6-mer frequency, TF over GST control)
CTGAAG | 1.09 fold enrichment (6-mer frequency, TF over GST control)
AGGTTT | 1.05 fold enrichment (6-mer frequency, TF over GST control)
TTATTA | 1.2 fold enrichment (6-mer frequency, TF over GST control)
TAGTAA | 1.12 fold enrichment (6-mer frequency, TF over GST control)
TACTGG | 1.3 fold enrichment (6-mer frequency, TF over GST control)
TGAGCT | 1.19 fold enrichment (6-mer frequency, TF over GST control)
TTTGAG | 1.04 fold enrichment (6-mer frequency, TF over GST control)
GTTAAT | 1.18 fold enrichment (6-mer frequency, TF over GST control)
TGTACG | 1.13 fold enrichment (6-mer frequency, TF over GST control)

Sequence | binding signal
AACTTG | 1.12 fold enrichment (6-mer frequency, TF over GST control)
TCCCAG | 1.02 fold enrichment (6-mer frequency, TF over GST control)
CGATAT | 1.19 fold enrichment (6-mer frequency, TF over GST control)
TAAGGT | 1.08 fold enrichment (6-mer frequency, TF over GST control)
AAAAGT | 1.03 fold enrichment (6-mer frequency, TF over GST control)
GTTAAG | 1.1 fold enrichment (6-mer frequency, TF over GST control)
TAGAAT | 1.06 fold enrichment (6-mer frequency, TF over GST control)
GCGTTC | 1.23 fold enrichment (6-mer frequency, TF over GST control)
CTGCCA | 1.03 fold enrichment (6-mer frequency, TF over GST control)
CCCCGA | 1.24 fold enrichment (6-mer frequency, TF over GST control)
GCACTC | 1.36 fold enrichment (6-mer frequency, TF over GST control)
AAACTG | 1.09 fold enrichment (6-mer frequency, TF over GST control)
TAGTCC | 1.21 fold enrichment (6-mer frequency, TF over GST control)
TGATAT | 1.21 fold enrichment (6-mer frequency, TF over GST control)
TCGCAC | 1.07 fold enrichment (6-mer frequency, TF over GST control)
GAAACT | 1.12 fold enrichment (6-mer frequency, TF over GST control)
GGAATT | 1.13 fold enrichment (6-mer frequency, TF over GST control)
TTCGGC | 1.22 fold enrichment (6-mer frequency, TF over GST control)
TCTGGG | 1.19 fold enrichment (6-mer frequency, TF over GST control)
AGTAAT | 1.24 fold enrichment (6-mer frequency, TF over GST control)

target: T2, ELF3 (Homo sapiens, UniProt P78545 1-371); assay: as above; conditions: protein: recombinant; tags: N-terminal GST; dsDNA, one strand shown
T2 sequence: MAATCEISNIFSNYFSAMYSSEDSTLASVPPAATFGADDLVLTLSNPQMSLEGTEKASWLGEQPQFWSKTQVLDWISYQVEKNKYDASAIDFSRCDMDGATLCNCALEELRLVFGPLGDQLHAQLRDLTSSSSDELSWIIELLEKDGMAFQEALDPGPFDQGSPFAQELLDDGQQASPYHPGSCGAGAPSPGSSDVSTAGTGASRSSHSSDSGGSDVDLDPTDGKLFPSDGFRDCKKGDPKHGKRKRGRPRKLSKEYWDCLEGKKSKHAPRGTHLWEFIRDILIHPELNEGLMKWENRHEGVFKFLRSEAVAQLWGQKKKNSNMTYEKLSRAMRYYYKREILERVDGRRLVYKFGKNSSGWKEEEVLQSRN
Method in brief: as §1

Sequence | binding signal
GTTAAA | 1.29 fold enrichment (6-mer frequency, TF over GST control)
TGTACC | 1.38 fold enrichment (6-mer frequency, TF over GST control)
ATCCAA | 1.28 fold enrichment (6-mer frequency, TF over GST control)
TGAATG | 1.08 fold enrichment (6-mer frequency, TF over GST control)
GGTTTA | 1.13 fold enrichment (6-mer frequency, TF over GST control)
GTTCGA | 1.13 fold enrichment (6-mer frequency, TF over GST control)
AGGAAA | 1.72 fold enrichment (6-mer frequency, TF over GST control)
CCGACA | 1.18 fold enrichment (6-mer frequency, TF over GST control)
GCCGAT | 1.02 fold enrichment (6-mer frequency, TF over GST control)
TGATCA | 1.03 fold enrichment (6-mer frequency, TF over GST control)
AGTTAA | 1.09 fold enrichment (6-mer frequency, TF over GST control)
CTGAAG | 1.18 fold enrichment (6-mer frequency, TF over GST control)
AGGTTT | 1.07 fold enrichment (6-mer frequency, TF over GST control)
TTATTA | 1.09 fold enrichment (6-mer frequency, TF over GST control)
TAGTAA | 1.06 fold enrichment (6-mer frequency, TF over GST control)
TACTGG | 1.17 fold enrichment (6-mer frequency, TF over GST control)
TGAGCT | 1.23 fold enrichment (6-mer frequency, TF over GST control)
TTTGAG | 1.08 fold enrichment (6-mer frequency, TF over GST control)
GTTAAT | 1.09 fold enrichment (6-mer frequency, TF over GST control)
TGTACG | 1.13 fold enrichment (6-mer frequency, TF over GST control)

Sequence | binding signal
AACTTG | 1.19 fold enrichment (6-mer frequency, TF over GST control)
TCCCAG | 1.14 fold enrichment (6-mer frequency, TF over GST control)
CGATAT | 1.14 fold enrichment (6-mer frequency, TF over GST control)
TAAGGT | 1.08 fold enrichment (6-mer frequency, TF over GST control)
AAAAGT | 1.12 fold enrichment (6-mer frequency, TF over GST control)
GTTAAG | 1.06 fold enrichment (6-mer frequency, TF over GST control)
TAGAAT | 1.19 fold enrichment (6-mer frequency, TF over GST control)
GCGTTC | 1.15 fold enrichment (6-mer frequency, TF over GST control)
CTGCCA | 1.22 fold enrichment (6-mer frequency, TF over GST control)
CCCCGA | 1.35 fold enrichment (6-mer frequency, TF over GST control)
GCACTC | 1.41 fold enrichment (6-mer frequency, TF over GST control)
AAACTG | 1.01 fold enrichment (6-mer frequency, TF over GST control)
TAGTCC | 1.13 fold enrichment (6-mer frequency, TF over GST control)
TGATAT | 1.04 fold enrichment (6-mer frequency, TF over GST control)
TCGCAC | 1.18 fold enrichment (6-mer frequency, TF over GST control)
GAAACT | 1.19 fold enrichment (6-mer frequency, TF over GST control)
GGAATT | 1.12 fold enrichment (6-mer frequency, TF over GST control)
TTCGGC | 1.07 fold enrichment (6-mer frequency, TF over GST control)
TCTGGG | 1.12 fold enrichment (6-mer frequency, TF over GST control)
AGTAAT | 1.08 fold enrichment (6-mer frequency, TF over GST control)

target: CRX (Homo sapiens, UniProt O43186 1-299); assay: as above; conditions: protein: recombinant; tags: N-terminal GST; dsDNA, one strand shown
Sequence (O43186 whole entry): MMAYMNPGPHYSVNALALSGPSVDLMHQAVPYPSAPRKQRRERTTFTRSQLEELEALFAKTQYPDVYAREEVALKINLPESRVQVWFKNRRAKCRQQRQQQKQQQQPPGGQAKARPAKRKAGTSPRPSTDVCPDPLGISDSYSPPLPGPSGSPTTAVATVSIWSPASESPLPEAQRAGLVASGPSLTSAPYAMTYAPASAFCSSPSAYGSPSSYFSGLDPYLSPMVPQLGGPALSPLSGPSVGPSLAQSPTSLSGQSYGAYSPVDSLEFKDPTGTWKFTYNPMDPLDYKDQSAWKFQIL
Method in brief: as §1

Sequence | binding signal
GTTAAA | 1.27 fold enrichment (6-mer frequency, TF over GST control)
ATCCAA | 1.63 fold enrichment (6-mer frequency, TF over GST control)
GGTTTA | 1.66 fold enrichment (6-mer frequency, TF over GST control)
GTTCGA | 1.11 fold enrichment (6-mer frequency, TF over GST control)
GCCGAT | 1.46 fold enrichment (6-mer frequency, TF over GST control)
TGATCA | 1.18 fold enrichment (6-mer frequency, TF over GST control)
AGTTAA | 1.51 fold enrichment (6-mer frequency, TF over GST control)
AGGTTT | 1.19 fold enrichment (6-mer frequency, TF over GST control)
TTATTA | 2.49 fold enrichment (6-mer frequency, TF over GST control)
TAGTAA | 1.59 fold enrichment (6-mer frequency, TF over GST control)
TACTGG | 1.35 fold enrichment (6-mer frequency, TF over GST control)
TGAGCT | 1.35 fold enrichment (6-mer frequency, TF over GST control)
TTTGAG | 1.23 fold enrichment (6-mer frequency, TF over GST control)
GTTAAT | 2.41 fold enrichment (6-mer frequency, TF over GST control)
TCCCAG | 1.19 fold enrichment (6-mer frequency, TF over GST control)
CGATAT | 1.03 fold enrichment (6-mer frequency, TF over GST control)
TAAGGT | 1.38 fold enrichment (6-mer frequency, TF over GST control)
AAAAGT | 1.09 fold enrichment (6-mer frequency, TF over GST control)
GTTAAG | 1.87 fold enrichment (6-mer frequency, TF over GST control)
TAGAAT | 1.83 fold enrichment (6-mer frequency, TF over GST control)
CCCCGA | 1.14 fold enrichment (6-mer frequency, TF over GST control)
